Measurements reported in PubChem BioAssay (NCATS).
Records with an inconclusive call do not appear. The source made the active and inactive calls. The call rests on the fitted dose curve; in most records, active means well fitted curve in the direction sought with a large enough effect; inconclusive means small, poorly fitted or top-dose-only effect, or another doubt; inactive means no such curve, though single readings can be large; an effect the other way counts as inactive or inconclusive.

Experiments:
[1] = target: Glutathione peroxidase 1 (Homo sapiens) (UniProt P07203); assay: Primary qHTS Assay for Inhibitors of Recombinant Selenoprotein Glutathione Peroxidase 1 (GPX1) (AID 1845191); further: nearly all actives have a fitted effect of over 65% in size
Chain of Glutathione peroxidase 1 (Homo sapiens) (P07203 whole entry, looked up): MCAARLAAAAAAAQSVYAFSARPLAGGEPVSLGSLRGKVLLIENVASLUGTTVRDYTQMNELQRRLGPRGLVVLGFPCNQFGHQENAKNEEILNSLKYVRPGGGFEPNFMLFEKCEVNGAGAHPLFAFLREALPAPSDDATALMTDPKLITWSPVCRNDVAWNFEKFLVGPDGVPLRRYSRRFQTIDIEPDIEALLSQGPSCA
How it was run: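 GPX1 10 nM, GR 100 nM, GSH 1 mM, NADPH 0.5 mM, CHP 0.5 mM (final). 30-min cpd preincubation, RT. Ex340/Em450 read t=0, t=15 min.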

[2] = target: Phospholipid hydroperoxide glutathione peroxidase GPX4 (Homo sapiens) (UniProt P36969); assay: Primary qHTS Assay for Inhibitors of Recombinant Selenoprotein Glutathione Peroxidase 4 (GPX4) (AID 1845192); further: on the % scale 0 is the no-effect control and ±100 the full control effect; nearly all actives have a fitted effect of over 65% in size
Chain of Phospholipid hydroperoxide glutathione peroxidase GPX4 (Homo sapiens) (P36969 whole entry, looked up): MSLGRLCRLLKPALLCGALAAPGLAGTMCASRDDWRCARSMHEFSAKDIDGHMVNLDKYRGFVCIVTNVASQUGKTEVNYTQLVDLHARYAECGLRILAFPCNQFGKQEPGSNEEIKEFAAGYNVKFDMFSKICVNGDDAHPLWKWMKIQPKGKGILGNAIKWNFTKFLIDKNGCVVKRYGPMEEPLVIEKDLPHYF
How it was run: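 qHTS, GR-coupled: GPX4 200 nM + cpd 30 min RT → GSH 1 mM, NADPH 0.5 mM, GR 100 nM → CHP 0.5 mM start; fluor 340/450 at t0 and t15 min; no-enzyme wells as control.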

[3] = target: Luciferin 4-monooxygenase (Photinus pyralis) (UniProt P08659); assay: Primary firefly luciferase (FLuc) qHTS assay for identification of artifact compounds. (AID 1845220); settings: outcome: dose series up to 54.1 µM unless noted; further: nearly all actives have a fitted effect of over 60% in size;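 on activity change, negative = inhibition: plate controls were DMSO vehicle for no effect and no enzyme for full effect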
How it was run: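 In this counter-screen for luciferase artifacts, test compounds met substrate (10 uM each luciferin and ATP) before 10 nM enzyme started the reaction. Light output was measured 5 min later.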

[4] = Primary fluorescence-based thiol-reactive (MSTI) qHTS assay for identification of artifact compounds. (AID 1845221); further: nearly all actives have a fitted effect of over 65% in size; further: potency means the concentration at half of the fitted maximal effect;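 on activity change, negative = thiol reactive: thiol-reactive compounds lower the probe fluorescence signal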
How it was run: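 MSTI probe at 4 uM final in 2% DMSO/PBS pH 7.4; compounds, 1 h at room temperature in dark. Fluorescence Ex/Em 525/598 nm, normalised to Acetyl-MSTI and MSTI, fitted to 4-parameter Hill.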

[5] = tested on: Nanoluciferase (engineered Oplophorus gracilirostris luciferase); assay: Primary Nanoluciferase (NLuc) qHTS assay for identification of artifact compounds. (AID 1845222);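 further: NLuc secreted into diluted conditioned medium of S16 cells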
How it was run: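 Using secreted nanoluciferase in S16 culture medium (0.22 um filtered, 1:55 dilution), compounds were preincubated 15 min at RT. Signal was generated with Nano-Glo reagent (1:100) over 5 min.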

[6] = Primary redox qHTS assay for identification of artifact compounds. (AID 1845223);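 further: 0% = DMSO and 100% = reference compound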
How it was run: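 Redox-cycling detection via DTT (250 uM final) oxidation coupled to Amplex Red (25 uM)/HRP (250 mU/mL) in HBSS. 15 min preincubation plus 30 min after DTT, room temperature. Ex/Em 525/598 nm; 4-parameter Hill fit against DMSO and 10 uM DA3003.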

CRL-7250 = normal cell line; assay: Cytotoxic Profiling of Annotated Libraries Using Quantitative High-Throughput Screening (AID 1296008); settings: Five cell lines viability, CellTiter-Glo ATP luminescence, 48-72 h; max response: hits give low values; further: nearly all actives have a fitted effect of over 60% in size; further: potency means the concentration at half of the fitted maximal effect
How it was run: (§1)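 Compounds were pin-transferred onto cells and incubated 48 or 72 hr at 37 degree Celsius, 95% humidity. CellTiter-Glo was added, plates sat 10 min at room temperature, then ATP-coupled luminescence was imaged as the viability read-out.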

NIH3T3 = assay: as above; settings: Five cell lines viability, CellTiter-Glo ATP luminescence, 48-72 h; max response: hits give low values
How it was run: as §1

CAOV3 = assay: Primary qHTS to identify gynecologic anti-cancer compounds using libraries of approved drugs and bioactive compounds (AID 1345084); settings: Gynecologic cancer cell panel viability, ATPlite luminescence, 48 h; series mostly up to 57.5 µM; further: nearly all actives have a fitted effect of over 55% in size; further: potency means the concentration at half of the fitted maximal effect; on activity change, negative = cytotoxicity: on the % scale 0 is the no-effect control and ±100 the full control effect
How it was run: (§2)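 Cells, 1,000 per well, plated 16 h, then exposed 48 h at 37 C to compounds. Viability by ATPlite luminescence after 15 min at room temperature.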

CASKI = assay: as above; settings: Gynecologic cancer cell panel viability, ATPlite luminescence, 48 h; series mostly up to 57.5 µM
How it was run: as §2

JEG-3 = assay: as above; settings: Gynecologic cancer cell panel viability, ATPlite luminescence, 48 h; series mostly up to 57.5 µM
How it was run: as §2

Tov-21-G = assay: as above; settings: Gynecologic cancer cell panel viability, ATPlite luminescence, 48 h; series mostly up to 57.5 µM
How it was run: as §2

[7] = tested on: Zika virus NS2B-NS3 protease (linked construct); assay: Primary screen NINDS Rhodamine qHTS for Zika virus inhibitors (AID 1347160); further: nearly all actives have a fitted effect of over 55% in size; on activity change, negative = inhibition: on the % scale 0 is the no-effect control and ±100 the full control effect
How it was run: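 Enzyme (25 nM, linked NS2B-NS3) was preincubated 15 min with compound in 10 mM Tris-HCl pH 8.0, 0.01% Tween 20. Rhodamine110 substrate (1.5 microM) was then added and fluorescence read at start and after 15 min.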

[8] = target: Calcium and integrin-binding protein 1 (Homo sapiens) (UniProt Q99828); assay: Primary qHTS for Identification of Calcium Integrin Binding Protein 1 (CIB1) Competitor (AID 1508620);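 further: GST tagged CIB1 binding a fluorescein labelled alphaIIb integrin peptide tracer; top concentration of the series differs between compounds; on the % scale 0 is the no-effect control and ±100 the full control effect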
Chain of Calcium and integrin-binding protein 1 (Homo sapiens) (Q99828 whole entry, looked up): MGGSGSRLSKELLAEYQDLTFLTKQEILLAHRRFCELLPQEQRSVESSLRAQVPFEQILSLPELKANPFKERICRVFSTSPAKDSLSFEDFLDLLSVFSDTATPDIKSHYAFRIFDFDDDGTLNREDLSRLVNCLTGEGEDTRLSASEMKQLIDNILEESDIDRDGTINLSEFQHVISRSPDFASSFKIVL
How it was run: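 Fluorescence polarization competition: CIB1-GST (1 uM final) preincubated with compound 15 min at room temperature, then FITC-labeled alphaIIb peptide (100 nM final) added for another 15 min. Polarization read at Ex 480/Em 540.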

C33A = assay: Primary qHTS to identify gynecologic anti-cancer compounds using libraries of approved drugs and bioactive compounds (AID 1345084); settings: Gynecologic cancer cell panel viability, ATPlite luminescence, 48 h; series mostly up to 57.5 µM; further: nearly all actives have a fitted effect of over 55% in size; further: potency means the concentration at half of the fitted maximal effect; on activity change, negative = cytotoxicity: on the % scale 0 is the no-effect control and ±100 the full control effect
How it was run: as §2

Es-2 = assay: as above; settings: Gynecologic cancer cell panel viability, ATPlite luminescence, 48 h; series mostly up to 57.5 µM
How it was run: as §2

Hek293T = assay: as above; settings: Gynecologic cancer cell panel viability, ATPlite luminescence, 48 h, control line for the selectivity index; series mostly up to 57.5 µM
How it was run: as §2

OV90 = assay: as above; settings: Gynecologic cancer cell panel viability, ATPlite luminescence, 48 h; series mostly up to 57.5 µM
How it was run: as §2

PA-1 = assay: as above; settings: Gynecologic cancer cell panel viability, ATPlite luminescence, 48 h; series mostly up to 57.5 µM
How it was run: as §2

Tov112D = assay: as above; settings: Gynecologic cancer cell panel viability, ATPlite luminescence, 48 h; series mostly up to 57.5 µM
How it was run: as §2

C=C(C)[C@@]12O[C@@H]1[C@@]1(C)C(=CC2=O)CC[C@@H](OC(C)=O)[C@@H]1C
inactive: Potency [1] | Potency [2] | outcome [3] | Potency [4] | Potency [5] | Potency [6] | Potency (CAOV3) | Potency (CASKI) | Potency (JEG-3)
active: Potency (CRL-7250) 6510 nM | Potency (NIH3T3) 3660 nM | Potency (Tov-21-G) 10000 nM

C/C=C(\C)C(=O)OC1CC2C(CC=C3CC(OC4CC(OC)C(OC5CC(OC)C(OC6CC(OC)C(OC7CC(OC)C(O)C(C)O7)C(C)O6)C(C)O5)C(C)O4)CCC32C)C2(O)CCC(C(C)=O)C12C (stereo not given)
inactive: Potency [7] | Potency [8] | Potency [1] | Potency [2] | activity change, negative = inhibition [3] 3.09% [at 11.6 µM] | activity change, negative = thiol reactive [4] 0.247% [at 11.5 µM] | activity, negative = inhibition [5] 1.71% [at 11.6 µM] | redox activity (% of DA3003) [6] 4.9% [at 11.5 µM] | max response (CRL-7250) -2.08% | outcome (NIH3T3) | activity change, negative = cytotoxicity (C33A) -3.2% [at 11.6 µM] | activity change, negative = cytotoxicity (CAOV3) 3.23% [at 11.6 µM] | activity change, negative = cytotoxicity (CASKI) -11.1% [at 11.6 µM] | activity change, negative = cytotoxicity (Es-2) -0.231% [at 11.6 µM] | activity change, negative = cytotoxicity (Hek293T) -2.97% [at 11.6 µM] | activity change, negative = cytotoxicity (JEG-3) -3.8% [at 11.6 µM] | activity change, negative = cytotoxicity (OV90) -21.5% [at 11.6 µM] | activity change, negative = cytotoxicity (PA-1) -6.71% [at 11.6 µM] | activity change, negative = cytotoxicity (Tov-21-G) 1.18% [at 11.6 µM] | activity change, negative = cytotoxicity (Tov112D) -0.393% [at 11.6 µM]

CN(C(=O)C(c1ccccc1)c1ccccc1)[C@H](CN1CC[C@H](O)C1)c1ccccc1
inactive: Potency [7] | Potency [8] | Potency [1] | Potency [2] | outcome [3] | Potency [4] | Potency [5] | Potency [6] | outcome (CRL-7250) | max response (NIH3T3) 3.64% | Potency (C33A) | Potency (CAOV3) | Potency (CASKI) | Potency (Es-2) | Potency (Hek293T) | Potency (JEG-3) | Potency (OV90) | Potency (PA-1) | Potency (Tov-21-G) | Potency (Tov112D)

CC12CCC3C(C1)c1c(cc(O)c(C(=O)c4ccccc4)c1OC3(C)C)O2 (stereo not given)
inactive: Potency [7] | Potency [8] | Potency [2] | outcome [3] | Potency [4] | Potency [5] | outcome (CRL-7250) | max response (NIH3T3) 3.12% | Potency (C33A) | Potency (CAOV3) | Potency (CASKI) | Potency (Es-2) | Potency (Hek293T) | Potency (JEG-3) | Potency (OV90) | Potency (PA-1) | Potency (Tov-21-G) | Potency (Tov112D)

c1ccc([C@@H]2C[C@H]2NC2CCNCC2)cc1
inactive: Potency [7] | Potency [8] | Potency [1] | Potency [2] | outcome [3] | Potency [4] | Potency [6] | max response (CRL-7250) -8.87% | Potency (C33A) | Potency (CAOV3) | Potency (CASKI) | Potency (Es-2) | Potency (Hek293T) | Potency (JEG-3) | Potency (OV90) | Potency (PA-1) | Potency (Tov-21-G) | Potency (Tov112D)

CC1=CC(=O)[C@@H](O)[C@@]2(C)C1C[C@H]1OC(=O)[C@H](O)[C@@]3(O)[C@@H](C)[C@@H](O)[C@H](O)C2[C@@]13C (stereo not given in full)
inactive: Potency [7] | Potency [8] | Potency [1] | Potency [2] | outcome [3] | Potency [4] | Potency [5] | Potency [6] | Potency (CASKI) | Potency (JEG-3)
active: Potency (CRL-7250) 2860 nM | Potency (Tov-21-G) 11200 nM

CC[C@H](O)[C@@H](C)[C@H]1O[C@@H]1C[C@H](C)/C=C/C=C(\C)[C@H]1OC(=O)C[C@H](O)CC[C@@](C)(O)[C@@H](OC(C)=O)/C=C/[C@@H]1C
inactive: Potency [7] | Potency [8] | Potency [1] | Potency [2] | outcome [3] | Potency [5] | Potency [6] | Potency (JEG-3)
active: Potency (CRL-7250) 16.4 nM | Potency (NIH3T3) 11.6 nM

CCCN(CCC)[C@@H]1CCc2ccc3[nH]c(C#N)cc3c2C1
inactive: Potency [7] | Potency [8] | Potency [1] | Potency [2] | outcome [3] | Potency [4] | Potency [5] | Potency [6] | outcome (CRL-7250) | outcome (NIH3T3) | Potency (C33A) | Potency (CAOV3) | Potency (CASKI) | Potency (Es-2) | Potency (Hek293T) | Potency (JEG-3) | Potency (OV90) | Potency (PA-1) | Potency (Tov-21-G) | Potency (Tov112D)

CC(=O)O[C@H]1C[C@]2(O)[C@@H]3CC[C@@H]4C[C@@H](O)CC[C@]4(C)[C@H]3CC[C@]2(C)[C@H]1c1ccc(=O)oc1
active: Potency (CRL-7250) 51.7 nM | Potency (C33A) 28.2 nM | Potency (CAOV3) 158 nM | Potency (CASKI) 398 nM | Potency (Es-2) 100 nM | Potency (Hek293T) 89.1 nM | Potency (JEG-3) 316 nM | Potency (PA-1) 100 nM | Potency (Tov-21-G) 89.1 nM
inactive: Potency [7] | Potency [1] | Potency [2] | outcome [3] | Potency [4] | Potency [5] | Potency [6] | max response (NIH3T3) -9.3%

COc1cc(C(=O)N2CC[C@@H](O)[C@@H](N)C2)cc2nc(-c3cc4ccccc4n3CC3CC3)n(C)c12
active: Potency (CRL-7250) 20900 nM
inactive: Potency [8] | Potency [1] | Potency [2]

CN1C(=O)N(c2ccc(C#N)c(C(F)(F)F)c2)C(=O)[C@@]1(CO)c1ccccc1
inactive: Potency [7] | Potency [1] | Potency [2] | outcome [3] | Potency [4] | Potency [5] | Potency [6] | outcome (CRL-7250) | max response (NIH3T3) 4.41% | Potency (C33A) | Potency (CAOV3) | Potency (CASKI) | Potency (Es-2) | Potency (Hek293T) | Potency (JEG-3) | Potency (OV90) | Potency (PA-1) | Potency (Tov-21-G) | Potency (Tov112D)

COC1CCCC(C)OC(=O)Cc2cc(O)cc(O)c2C(=O)C1 (stereo not given)
inactive: Potency [7] | Potency [8] | Potency [1] | Potency [2] | outcome [3] | Potency [5] | Potency [6] | Potency (CAOV3) | Potency (CASKI) | Potency (OV90) | Potency (Tov-21-G)
active: Potency (CRL-7250) 14300 nM | Potency (PA-1) 11200 nM

CN(C)[C@@H]1C(=O)C(C(N)=O)=C(O)[C@@]2(O)C(=O)C3=C(O)c4c(O)ccc(Cl)c4[C@@](C)(O)C3C[C@@H]12 (stereo not given in full)
inactive: Potency [7] | Potency [1] | outcome [3] | Potency [5] | max response (CRL-7250) -6.15% | outcome (NIH3T3) | Potency (C33A) | Potency (CAOV3) | Potency (CASKI) | Potency (Es-2) | Potency (Hek293T) | Potency (JEG-3) | Potency (OV90) | Potency (PA-1) | Potency (Tov-21-G) | Potency (Tov112D)
active: Potency [4] 1680 nM
